Here are results for 14 compounds from the supplement of paper PMC9177965.

This experiment has as its system HT29 sg-Ctrl (RNF43 wildtype). Description: cell viability activity relative to DMSO (negative = inhibition); higher = more viable cells (less growth inhibition). The note with it: 5 µM; 96 h. On the procedure:
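Broad Repurposing Library primary screen at a single dose of 5 uM. HT29 sg-Ctrl and HT29 RNF43 G659fs CRISPR-edited isogenic cells were seeded at 2500 cells/well in 384-well plates in duplicate and treated for 96 h. Viability was read by CellTiter-Glo and reported as % activity relative to DMSO, with MG132 as the positive control (negative = growth inhibition).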
`O=C(c1cn(Cc2cncn2Cc2ccc(Br)cc2)cc1-c1cccc2ccccc12)N1CCOCC1`: the cell viability activity is -38.5%.

In the case of `CCc1c(O)cc(O)c(C(=O)c2ccc(OCCN3CCOCC3)c(OC)c2)c1CC(=O)N(CCOC)CCOC`, the cell viability activity was -90%.

As to `CC1(C)CC(Oc2ccc(-c3ccc(-c4cn[nH]c4)cc3O)nn2)CC(C)(C)N1`, the cell viability activity is -89.2%.

Consider `CCC(=O)N1CCN(c2ccc(-n3c(=O)ccc4cnc5ccc(-c6cnc7ccccc7c6)cc5c43)cc2C(F)(F)F)CC1`, for which the cell viability activity is -34.6%.

On to `CN(C)CCOc1ccc(-c2nc(-c3ccc4c(c3)CC/C4=N\O)c(-c3ccncc3)[nH]2)cc1`, for which the cell viability activity was -37.9%.

Consider `Oc1ccc(CC2NCCc3cc(O)c(O)cc32)cc1` (centres undefined), for which the cell viability activity was -66.3%.

In the case of `COc1ccc(-c2cc3c(C)nc(N)nc3n([C@H]3CC[C@H](OCCO)CC3)c2=O)cn1`, the cell viability activity is -84.6%.

Consider `CCCSc1ccc2[nH]c(NC(=O)OC)nc2c1`, for which the cell viability activity was -76.8%.

On to `CCCS(=O)(=O)Nc1ccc(F)c(C(=O)c2c[nH]c3ncc(-c4ccc(Cl)cc4)cc23)c1F`, for which the cell viability activity was -47.2%.

In the case of `CC(=O)N(O)CCCCCNC(=O)CCC(=O)N(O)CCCCCNC(=O)CCC(=O)N(O)CCCCCN`, the cell viability activity was -45%.

In the case of `CN(C)CCOc1ccc(/C(=C(/CCCl)c2ccccc2)c2ccccc2)cc1`, the cell viability activity was -82.8%.

In the case of `COc1cc2c(cc1-c1c(C)noc1C)ncc1[nH]c(=O)n([C@H](C)c3ccccn3)c12`, the cell viability activity was -68.4%.

`COc1cc2c(Nc3ccc(Cl)c(Cl)c3F)ncnc2cc1OC[C@@H]1C[C@@H]2CN(C)C[C@@H]2C1`: the cell viability activity is -90.3%.

Turning to `CN1CC[C@H](c2c(O)cc(O)c3c(=O)cc(-c4ccccc4Cl)oc23)[C@H](O)C1`, the cell viability activity is -87.7%.
